# Assay outcomes as filed in PubChem BioAssay.
# AT treatment – potential ataxia-telangiectasia treatment; 320,000 tested, 0.19% active; F2112 A-T fibroblasts, KAP-1 phosphorylation AlphaLISA; neocarzinostatin DNA damage 30 min before lysis; Potency, µM (doses to about 57.5 µM), inactives show at the top dose activation, actives largely listed as activators; further: potency means the concentration at half of the fitted maximal effect; % of control where 0% means no effect; nearly all actives have a fitted effect of over 45% in size
#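 hTERT-immortalized A-T patient fibroblasts (F2112), 500 cells/well in OPTI-MEM, 1% FBS, got compounds for 60 min, then NCS for 30 min at 37C. Lysates were then assayed for phospho-KAP-1 by AlphaLISA (anti-pKAP1 donor, anti-KAP1 acceptor beads), 6 hr at 25C.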
# A549 viability – counter-screen for Nrf2 inhibitors: cytotoxicity in A549 cells; A549 ARE-Fluc cells, CellTiter-Fluor viability, 18-24 h; Potency, µM (doses to about 46 µM), without a hit: top-dose activity change, negative = cytotoxicity, actives largely listed as inhibitors; 390,000 tested, 0.16% active; AID 504648; further: potency means the concentration at half of the fitted maximal effect; on the % scale 0 is the no-effect control and ±100 the full control effect
#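 Cytotoxicity counterscreen: CellTiter-Fluor fluorescence was measured in A549 ARE_Fluc cells after 18-24 h of compound exposure in a concentration series. The subsequent BugLite luminescent read reports ARE-luciferase activity.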
# TCR activator – activators of T cell receptors; 330,000 tested, under 10 active; primary human leukocytes, anti-CD3, IL-2 HTRF, 48 h; Potency, µM (doses to about 9.22 µM), without a hit: top-dose activation of IL-2 secretion, usual class: activators; further: % of control where 0% means no effect
#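 48 hr co-incubation of compounds, a-CD3 beads and primary human leukocytes; IL-2 quantified homogeneously by HTRF with anti-IL-2 K and d2 conjugates.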
# Nrf2 inh – blocks Nrf2 signaling; A549 ARE-Fluc reporter, luciferase luminescence, 18-24 h; Potency, µM (doses to about 46 µM), without a hit: at the highest dose activity change, negative = inhibition, usual class: inhibitors; 360,000 tested, 2.1% active; further: potency means the concentration at half of the fitted maximal effect; on the % scale 0 is the no-effect control and ±100 the full control effect; nearly all actives have a fitted effect of over 60% in size
#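 Nrf2 activity is the BugLite luminescence, read 15 min after reagent at room temperature, following CellTiter-Fluor cytotoxicity readout (30 min, 37C). Compound titrations were applied for 18-24 h to 5000 A549 ARE_Fluc cells/well in 5% FBS OPTI-MEM.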
# CCT modulator – changes cytosolic chaperonin activity; purified chaperonin ATPase assay, HTRF ADP detection, 30 min; activity change, % (no concentration beside the values), hits read low; 360,000 tested, 0.3% active; AID 651819; in the data active means activity change below about -30%; further: on the % scale 0 is the no-effect control and ±100 the full control effect
#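 First, chaperonin was dispensed at 40 nM or 20 nM final depending on batch activity. Next, compounds were pinned at 76 uM and ATP added at 10 uM. After 30 min at 37 °C, ADP detection reagents ran 30 min at ambient temperature.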
# Nrf2 ARE act – Nrf2 pathway activation; AREc32 ARE-luciferase reporter (MCF7-derived line), luminescence, 24 h; Potency, µM (doses to about 46.1 µM), for the others: at the highest dose activation, usual class: activators; 410,000 tested, 0.31% active; further: potency means the concentration at half of the fitted maximal effect; % of control where 0% means no effect; nearly all actives have a fitted effect of over 65% in size
#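 Reporter line AREc32 (ARE-Fluc), seeded overnight in OPTI-MEM with 5% FBS; compound pin-transferred, 24 hr at 37 deg C, 5% CO2; luminescent read-out.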
# * marks the source's active call; other numbers are inactive results; ? = inconclusive; / = no result given; [ ] = another dose, or the depositor's remark. Compounds with a hit are over-represented: about 2.6% of the library has one in this group of screens. Unless noted, the call rests on the fitted dose curve; in most records, active means well fitted curve in the direction sought with a large enough effect; inconclusive means small, poorly fitted or top-dose-only effect, or another doubt; inactive means no such curve, though single readings can be large; an effect the other way counts as inactive or inconclusive.
SMILES,AT treatment,A549 viability,TCR activator,Nrf2 inh,CCT modulator,Nrf2 ARE act
O=C(Cc1ccc([N+](=O)[O-])cc1)Nc1ccc2c(c1)CCC2,5%,4%,15%,3%,-3,0%
C#Cc1ccc(CN2CCC(C(=O)Nc3ccc(Oc4ccccc4)nc3)CC2)cc1,6%,?,-2%,18µM*,0,2%
COc1ccc(-c2nc(CN3CCN(c4ccccc4OC)CC3)c(C)o2)cc1,-3%,?,3%,18µM*,2,4%
O=C(Nc1ccc(N2CCN(C(=O)c3ccco3)CC2)cc1)c1ccc(Br)cc1,-1%,-11%,4%,16µM*,-2,0%
Cc1ccc(S(=O)(=O)c2nc(-c3ccccc3)oc2SCC(=O)NC2CCCCC2)cc1,/,-2%,/,8%[9.27 µM],/,0%
O=C(NNC(=S)Nc1ccc(Cl)cc1)c1cccs1,-1%,12%,-6%,17%,-71*,8%
Cc1ccc(CCNC(=O)CCS(=O)(=O)c2cc3c(cc2C)NC(=O)CO3)cc1,-6%,-1%,-2%,?,-2,0%
COc1ccc(-c2ccc3ncnc(NCc4nc(C)cs4)c3c2)cc1OC,/,4%,/,?,/,/
Cn1c(=O)n(C)c2cc(NS(=O)(=O)c3ccccc3)ccc21,1%,1%,6%,?,0,17%
FC(F)(F)c1ccccc1NC(=S)N1CCCC1,-4%,1%,-10%,19%,-38*,2%
O=C(COc1ccccc1F)Nc1ccc2nc(SCC(=O)N3CCOCC3)sc2c1,/,-13%,/,18µM*,/,2%
O=C(Cn1nnc2ccccc2c1=O)NC1CCCCC1,5%,-3%,3%,0%,0,1%
COc1cccc(-c2cc(C(F)(F)F)nc(-n3cc(Cl)cn3)n2)c1,-8%,1%,5%,10µM*,0,0%
O=C(COC(=O)CCN1C(=O)/C(=C\C=C\c2ccccc2)SC1=S)Nc1cc(F)ccc1F,-6%,?,-1%,8.2µM*,-1,-1%
Cc1cccc(CSCc2ccc(C(=O)NC(C)C)o2)c1,5%,1%,2%,21µM*,1,0%
O=C(N[C@@H]1CCC(=O)N(CC[C@H](Sc2ccc(Br)cc2)c2ccccc2)CC1)OCc1ccccc1,6%,-5%,13%,?,-1,0%
C=C1C(=O)O[C@@H]2[C@H]1CC[C@H](C)[C@]1(O)CCC(=O)[C@@]21C,48%,-10%,-2%,-18%,0,8%
Cc1cc(/C=C2\NC(=S)NC2=O)c(C)n1-c1cccnc1,-11%,0%,2%,14%,-83*,2%
CC(C)N(C(=O)[C@H]1C[C@H](CC(=O)NCc2ccco2)C(=O)N2CCc3c([nH]c4cc(-c5ccco5)ccc34)[C@]12C)C(C)C,7%,-19%,0%[46.1 µM],15µM*,2,4%
CN(C)c1oc(/C=C/c2ccc(F)cc2)nc1C#N,/,-5%,/,23%,/,20%
N#CN=c1snc(-c2ccccc2Cl)n1-c1ccc(F)cc1,/,-1%,/,?,/,/
Cc1ccc(-c2nnc(Nc3ccc(CC(N)=O)cc3)c3ccccc23)cc1,-12%,-2%,-1%,-6%,1,5%
O=C1CCCC2=C1C1(CCCC1)N=C(Nc1nc3ccccc3n1Cc1ccccc1)N2,/,-6%,/,16µM*,/,/
O=c1cc(N2CCNCC2)nc2sc(-c3ccncc3)nn12,/,-2%,/,16%,/,/
C=C1c2ccccc2O[C@H](C(=O)OCC)[C@H]1OC,-1%,11%,-4%[46.1 µM],-7%,-4,0%
SMILES,AT treatment,A549 viability,TCR activator,Nrf2 inh,CCT modulator,Nrf2 ARE act
Cc1c(C(=O)N2CCC(C)CC2)c(S(=O)(=O)NCc2ccc(Cl)cc2)c(C)n1C,/,-1%,/,/,/,1%
Cn1c(=O)c(/C=C/c2ccccc2)nc2ccccc21,10%,2%,-9%[46.1 µM],?,-2,5µM*
CNc1ccc(Br)cc(C(=O)/C=C/c2ccc(Cl)cc2Cl)c1=O,6%,21µM*,10%,?,-1,8.9µM*
Cc1ccc(NS(=O)(=O)c2cc3c(cc2N(C)C)NC(=O)CC3)cc1C,/,4%,/,-4%,/,/
COC(=O)c1c(-c2cccs2)csc1NC(=O)c1ccc(C)cc1,/,0%,/,?,/,7%
Cc1ccc(-c2nnc(-c3ccc(NC(=O)Cc4cccs4)cc3)o2)cc1,2%,13µM*,-3%,9.2µM*,-2,0%
Clc1ccc(C2=NNC(=NCc3ccc4c(c3)OCO4)SC2)cc1,2%,?,-2%[46.1 µM],23µM*,-2,7%
CC1(C)N=C(SCC(=O)Nc2ccc(Cl)cc2)C(c2ccc(Cl)cc2)=N1,-1%,?,8%,26µM*,-1,16%
Cc1cc(/C=C2\NC(=O)NC2=O)c(C)n1-c1cccnc1,-3%,-4%,7%,?,-3,0%
O=C(CN1C(=O)CCOc2ccccc21)Nc1ccc(Cl)c(S(=O)(=O)N2CCOCC2)c1,1%,8%,/,-6%,1,-1%
Cc1ccc(NS(=O)(=O)c2cc3c(cc2N(C)C)CCC(=O)N3)cc1C,/,2%,/,13%,/,/
CC1Sc2ccc(S(=O)(=O)N3CCC(C(=O)NCc4ccco4)CC3)cc2NC1=O (stereo not given),-7%,-8%,-9%,-4%,-34*,3%
Cc1nc(CNC(=O)CC2C(=O)NCCN2Cc2ccoc2)nc2c1CCCC2 (stereo not given),-7%,-3%,-15%,2%,2,0%
Cc1cc(C)c2sc(NC(=O)c3ccc([N+](=O)[O-])o3)nc2c1,-10%,-10%,-3%,11%,-2,7.9µM*
Cc1cnc(C=NNC(N)=S)c2cccc(N)c12,/,?,7%,7.3µM*,-1,3%
O=S(=O)(c1ccc2c(c1)OCCO2)N1CCN(S(=O)(=O)c2c(Cl)cc(C(F)(F)F)cc2Cl)CC1,/,-6%,/,-5%,/,/
COc1ccc(C2Nc3ccccc3C(=O)N2Cc2cccc(Cl)c2)cc1COc1ccc(NC(C)=O)cc1 (stereo not given),/,-16%,/,23µM*,/,/
CN(C)c1ccc(-c2[nH][nH]c(=O)c2NC(=O)c2ccccn2)cc1,/,/,/,/,-36*,14%
COc1ccc(CC(=O)NCc2ccc3c(c2)CCN3C(C)=O)cc1,/,0%,/,/,/,0%
O=C(CC(C(=O)c1ccccc1)c1ccccc1)c1ccccc1 (stereo not given),/,-4%,-2%,-1%,1,0%
